From PubChem BioAssay (Tox21) come the findings set out here.

Molecules are shown by their SMILES. Where “and” joins values, the source holds several entries; their conditions need not be identical. Identical values can stand only once. Inconclusive results are not listed. Where a call stands in place of a potency, no number is given. Calls of active or inactive are those of the source. Calls follow the shape of the dose curve; as a rule, active = well fitted cell-killing curve with a large enough effect in the repeat runs; inconclusive = weak or mixed curves, or effect the other way; inactive = no such curve, though single readings can be large or run the other way.
Potency is read from the fitted curve at half-maximal effect.

This assay in a line: qHTS assay for identifying genotoxic compounds that show differential cytotoxicity against isogenic chicken DT40 cell lines with known DNA damage response pathways - wild type cell line (AID 743012). Also: nearly all actives have a fitted effect of over 60% in size. Particulars: DT40 wild type chicken cells viability, CellTiter-Glo, 40 h; series mostly up to 68.4 µM. An excerpt: U.S. Tox21 Program National Center for Advancing Translational Sciences [NCATS] NIH Chemical Genomics Center [NCGC] U.S. Environmental Protection Agency [EPA] National Institutes of Environmental Health Sciences [NIEHS] National Toxicology Program [NTP] U.S. Food and Drug Administration [FDA] Tox21 Assay Overview: DNA repair pathways play a critical role in cellular homeostasis by repairing DNA damage induced by endogenous processes and xenobiotics. Isogenic chicken DT40 cell lines deficient in different DNA repair pathways can be used to identify genotoxic compounds and aid in characterizing the nature of the DNA damage induced. Two DNA repair-deficient cell lines with disrupted genes, Rad54/Ku70 or Rev3, were used to screen the Tox21 10K compound library. Possible genotoxicity was based on the presence of a significant increase in cytotoxicity in one or more of the DNA repair-deficient cell lines compared to that observed in the parental DNA repair-proficient cell line. CellTiter Glo viability assay (Promega, Madison, WI) was used to measure cell viability in these cells after compound treatment. This assay includes the data from the wild type cell line.
Tox21 Assay Protocol Summary: 300 DT40 wild type cells in 5 uL/well were dispensed into white, solid-bottom 1536-well plates using a Multidrop Combi (ThermoFisher Scientific, Waltham, MA) dispenser. After the assay plates were incubated at 37 C/5% CO2 for approximately 0.5 hour, 23 nL of compounds dissolved in DMSO, positive controls or DMSO only was transferred into the assay plate by a pintool work station (Kalypsys, San Diego, CA). The assay plates were incubated at 37 C/5% CO2 for 40 hours. After 5 uL per well of CellTiter-Glo reagent was added into each well of the assay plates, the plates were incubated for 30 min at room temperature and the luminescence intensity of the plates was measured using a ViewLux (PerkinElmer, Shelton, CT) plate reader.
In general terms: Quantitative high-throughput screening tests each substance at several concentrations.
As to `CC1NCCOC1c1ccccc1` (stereo not given), the Potency result was “inactive”.

As to `CC[C@@H](CO)NC(=O)[C@@H]1C=C2c3cccc4[nH]cc(c34)C[C@H]2N(C)C1`, the Potency result is “inactive”.

`CN(C)CCN(C)C`: the Potency result is “inactive”.

With `CC(C)(O)C(Cl)(Cl)Cl`, the Potency entry is “inactive”.

With `Cl/C=C/CCl`, the Potency entry is “inactive”.

Turning to `N=C(N)[Se]`, the Potency was 4.87 µM (active).

Turning to `O=C(Cl)c1ccccc1`, the Potency result was “inactive”.

Take `CC(C)(C1CCC(O)CC1)C1CCC(O)CC1` (stereo not given): the Potency result was “inactive”.

Consider `CC(C)(C)c1cc(O)ccc1O`, for which the Potency was 4.22 µM (active) and 7.7 µM (active).

With `CCNc1nc(Cl)nc(NC(C)(C)C)n1`, the Potency entry was “inactive”.

In the case of `C[C@]12C=CC(=O)C=C1CC[C@@H]1[C@@H]2CC[C@@]2(C)[C@H]1CC[C@]2(C)O`, the Potency is 23.7 µM (active).

With `[P]#[In]`, the Potency entry is “inactive”.

`CCOC(=O)COc1ccc(Cl)cc1Cl`: the Potency result was “inactive”.

Regarding `N[C@@H]1C[C@H]1c1ccccc1`, the Potency entry is “inactive”.

`CCCC(C)C1(CC)C(=O)N=C(S)NC1=O` (stereo not given): the Potency entry is “inactive”.

`c1ccc2c(c1)CCNC2`: the Potency entry was “inactive”.

For `O=C(NC(=O)c1c(F)cccc1F)Nc1cc(Cl)c(F)c(Cl)c1F`, the Potency is 8.42 µM (active).

Take `N#CN`: the Potency result was “inactive”.

Take `CCCCCCCCSC(=O)Oc1cc(Cl)nnc1-c1ccccc1`: the Potency is 54.5 µM (active).

Consider `O=C1CCCCC1Cl` (stereo not given), for which the Potency entry was “inactive”.

On to `CC(Cc1ccccc1)NCCn1cnc2c1c(=O)n(C)c(=O)n2C` (stereo not given), for which the Potency is 67.7 µM (active).

As for `CC(=O)OCC1=C(C(=O)O)N2C(=O)[C@@H](N)[C@H]2SC1`, the Potency result was “inactive”.

Take `O=CCCl`: the Potency was 19.3 µM (active).

For the compound `O=C1CC(=O)NC(=O)N1`, the Potency result is “inactive”.

On to `CCN[C@H](C)Cc1cccc(C(F)(F)F)c1`, for which the Potency was 60.9 µM (active).

Take `CCC(=O)c1ccc(Cl)cc1`: the Potency entry was “inactive”.

With `ClCCCCl`, the Potency result is “inactive”.

As for `CC1=C2[C@H]3OC(=O)[C@@H](C)[C@@H]3CC[C@@]2(C)C=CC1=O`, the Potency result is “inactive”.

Regarding `C=CCN1CC[C@]23CCCC[C@H]2[C@H]1Cc1ccc(O)cc13`, the Potency was 21.1 µM (active).

In the case of `O=c1[nH]oc2c1CCNC2`, the Potency entry was “inactive”.

For `CCOP(=S)(OCC)SCCl`, the Potency entry was “inactive”.

On to `O=S1(=O)OCCO1`, for which the Potency result was “inactive”.

Turning to `CC(C)(C)C(=O)C(Cl)Cl`, the Potency entry was “inactive”.

On to `ClC(Cl)(Cl)Cl`, for which the Potency entry is “inactive”.

With `CCOC(=O)CCl`, the Potency entry is “inactive”.

Regarding `O=C1C2CC=CCC2C(=O)N1SC(Cl)(Cl)Cl` (stereo not given), the Potency is 473 nM (active) and 6.83 µM (active) and 120 nM (active).

On to `O=C(Cl)/C=C/C(=O)Cl`, for which the Potency result is “inactive”.

For the compound `COP(=O)(O)OC`, the Potency result is “inactive”.

In the case of `COc1cccc(C=O)c1`, the Potency result is “inactive”.

As to `CNC(=O)NC(O)C(Cl)(Cl)Cl` (stereo not given), the Potency entry is “inactive”.
